We go through ten compounds from PubChem BioAssay (Tox21).

Values without a mark were called inactive. Records with an inconclusive call do not appear. Calls of active or inactive are those of the source. Unless noted, the call rests on the fitted dose curve; in most records, active means well fitted curve in the direction sought with a large enough effect in the repeat runs; inconclusive means weak or mixed curves; inactive means no such curve, though single readings can be large; an effect the other way counts as inactive or inconclusive.

Assay [1] deals with Luciferin 4-monooxygenase (Photinus pyralis) (UniProt P08659). As to the kind of experiment: qHTS assay to identify small molecule inhibitors of firefly luciferase (AID 1224835). Further: nearly all actives have a fitted effect of over 25% in size. An outline of the steps: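 Quantitative HTS format; KM concentrations of both substrates. Purified P. pyralis FLuc activity quantified from luminescence images.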
A general note: qHTS replaces the single test concentration by a dilution series.

Assay [2] can be described thus: qHTS assay to identify small molecule antagonists of the constitutive androstane receptor (CAR) signaling pathway - cell viability counter screen (AID 1224837). Further: nearly all actives have a fitted effect of over 45% in size. An outline of the steps:
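CITCO at 50 nM final was added alongside compounds (15 concentrations) to double-stable hCAR/CYP2B6-2.2kb HepG2 cells. Following 23 hr at 37 C, cell viability was quantified by CellTiter-Fluor fluorescence intensity.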

Assay [3] concerns the target Nuclear receptor subfamily 1 group I member 3 (Homo sapiens) (UniProt Q14994). Briefly: qHTS assay to identify small molecule antagonists of the constitutive androstane receptor (CAR) signaling pathway (AID 1224838). Further: nearly all actives have a fitted effect of over 40% in size. In a few lines: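 Inhibition of CITCO-driven (50 nM final) CYP2B6 reporter expression is measured in HepG2 cells stably carrying hCAR. Fifteen compound concentrations are applied for 24 h at 37 C, followed by luciferase luminescence.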

Assay [4] is described as follows: qHTS assay to identify small molecule antagonists of the estrogen related receptor signaling pathway with the pleiotropic PPARgamma coactivator (PGC) from Tox21 10K library - cell viability counter screen (AID 1224840; active means well fitted cell-killing curve with a large enough effect in the repeat runs, not every such curve was filed as active; further: nearly all actives have a fitted effect of over 40% in size; further: potency means the concentration at half of the fitted maximal effect). In a few lines: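 Readout: fluorescence intensity from CellTiter-Fluor after 30 min at 37 C/5% CO2. Preceded by 17.5 h treatment of PGC/ERR cells with DMSO-dissolved compounds, added 6 h post-seeding.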

Assay [5] is described as follows: qHTS assay to identify small molecule agonists of the estrogen related receptor signaling pathway with the pleiotropic PPARgamma coactivator (PGC) from Tox21 10K library (AID 1224842). Further: nearly all actives have a fitted effect of over 15% in size. Further: potency means the concentration at half of the fitted maximal effect. An outline of the steps:
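PGC/ERR reporter cells (NTP line) were seeded 2,000 per well, rested 6 h at 37 C/5% CO2, then pin-dosed with compounds in DMSO for 18 h at 37 C; luciferase read by One-Glo luminescence after 30 min at room temperature.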

Assay [6] deals with Thyrotropin receptor (Homo sapiens) (UniProt P16473). Briefly: qHTS assay to identify small molecule agonists of the thyroid stimulating hormone receptor (TSHR) signaling pathway (AID 1224843; calls by dose curve; further: nearly all actives have a fitted effect of over 45% in size). In a few lines:
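Compounds are titrated over 15 concentrations, in triplicate, onto TSHR-HEK293 cells seeded at 800/well. Plates sit 30 min at room temperature before cAMP-d2 and anti-cAMP cryptate are added; signal is read after a further hour.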

Assay [7] is described as follows: qHTS assay to identify small molecule agonists of the hypoxia (HIF-1) signaling pathway - cell viability counter screen (AID 1224844; calls by dose curve; further: nearly all actives have a fitted effect of over 50% in size). In a few lines:
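In this counter screen, HRE-bla ME-180 cell viability after 17 hrs of compound exposure at 37C was read by CellTiter-Glo luminescence, multiplexed with the beta-lactamase reporter measurement.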

Assay [8] in a line: qHTS assay to identify small molecule agonists of H2AX (AID 1224845; active means well fitted activation curve with a large enough effect in the signal ratio in the repeat runs, not every such curve was filed as active; the % refers to the signal ratio). An outline of the steps:
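Wild-type CHO-K1 cells plated overnight, then exposed 3 hr at 37C to compounds at 15 concentrations (0.76% DMSO). Lysed, then HTRF anti-pH2AX(S139)-cryptate/anti-H2AX-d2 detection after 24 hr at room temperature; emissions 665 and 620 nm.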

Assay [9] in a line: qHTS assay to identify small molecule agonists of H2AX - cell viability counter screen (AID 1224847; calls by dose curve; further: top concentration of the series differs between compounds; nearly all actives have a fitted effect of over 30% in size). An outline of the steps: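 CHO-K1 wt, 1000 cells/well, o/n 37C; cpds 15 conc, 3 h 37C, 0.76% DMSO; CellTiter-Glo, 30 min RT, luminescence.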
A short description of assay [10]: qHTS assay to identify small molecule agonists of the estrogen related receptor (ERR) signaling pathway from Tox21 library (AID 1224849; calls by dose curve; further: nearly all actives have a fitted effect of over 15% in size). Particulars: ERR reporter cell line, ONE-Glo luciferase, 18 h; at 92.4 µM (top of the series) unless noted. An outline of the steps: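 Luciferase activity in ERR pathway reporter cells served as the agonist readout; exposure lasted 18 h at 37 C, with ONE-Glo detection after 30 min at room temperature.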

Assay [11] is described as follows: qHTS RealTime-Glo MT Cell Viability Assay in HepG2 cells - 24 hour (AID 1224867). Further: nearly all actives have a fitted effect of over 50% in size. In a few lines: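 Real-time, nonlytic viability: 600 HepG2 cells/well mixed with NanoLuc enzyme plus prosubstrate; 5 h settle, compound (DMSO) added by pintool; luminescence monitored over 40 h at 37 C.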
A short description of assay [12]: qHTS RealTime-Glo MT Cell Viability Assay in HEK293 cells - 32 hour (AID 1224868). Further: nearly all actives have a fitted effect of over 50% in size. Further: potency means the concentration at half of the fitted maximal effect. An outline of the steps:
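Cells + reagent dispensed (600 cells/well, HEK293) → 5 h at 37 C/5% CO2 → 23 nL compound in DMSO pinned → 40 h at 37 C → luminescence read at 0, 8, 16, 24, 32, 40 h.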

Assay [13] can be described thus: A CellTox Green Cytotoxicity Assay to monitor cytotoxicity in HEK293 cells - 0 hour (AID 1224869). Further: nearly all actives have a fitted effect of over 50% in size. In a few lines:
(§1)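 Real-time, in one plate: 600 HEK293 cells/well with dead-cell DNA dye, pinned compound after 5 h, 37 C incubation over 40 h; viable cells give no appreciable fluorescence.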

Assay [14] is described as follows: A CellTox Green Cytotoxicity Assay to monitor cytotoxicity in HEK293 cells - 40 hour (AID 1224871). Further: nearly all actives have a fitted effect of over 45% in size. An outline of the steps:
as §1

The nature of assay [15]: qHTS assay to identify small molecule antagonists of the estrogen related receptor signaling pathway with the pleiotropic PPARgamma coactivator (PGC) from Tox21 10K library (AID 1224841; call rule not given here; further: potency means the concentration at half of the fitted maximal effect). In a few lines: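 One-Glo luminescence, measured after half an hour at room temperature, quantified reporter output of PGC/ERR cells. These had been plated at 2,000 per well, incubated 6 h, dosed with compounds in DMSO, then kept 18 h at 37 C.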

Assay [16] is described as follows: qHTS assay to identify small molecule agonists of the hypoxia (HIF-1) signaling pathway (AID 1224846; active means well fitted activation curve with a large enough effect in the signal ratio in the repeat runs, not every such curve was filed as active; the % refers to the signal ratio). An outline of the steps:
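ME-180 HRE-bla reporter cells; compounds in DMSO, 17 h at 37C; read-out beta-lactamase via CCF4-AM FRET.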

Assay [17] can be described thus: qHTS assay to identify small molecule antagonists of the estrogen related receptor (ERR) signaling pathway from Tox21 library (AID 1224848). Further: nearly all actives have a fitted effect of over 50% in size. Further: potency means the concentration at half of the fitted maximal effect. An outline of the steps: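 First, 2,000 ERR cells per well were plated and held 6 h at 37 C/5% CO2. Next, compounds in DMSO were pinned in and left 18 h at 37 C. Finally, ONE-Glo was added and luminescence read after 30 min at room temperature.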

Assay [18] in a line: qHTS RealTime-Glo MT Cell Viability Assay in HepG2 cells - 40 hour (AID 1224870). Further: nearly all actives have a fitted effect of over 50% in size. In a few lines: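 HepG2 cells mixed with RealTime-Glo MT reagents (NanoLuc plus cell-permeant prosubstrate) were seeded at 600 cells/well, incubated 5 h at 37 C/5% CO2, then pinned with compounds in DMSO; nonlytic luminescence tracked viability during 40 h treatment.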
A short description of assay [19]: qHTS assay to identify small molecule agonists of the constitutive androstane receptor (CAR) signaling pathway - cell viability counter screen (AID 1224836). Further: nearly all actives have a fitted effect of over 45% in size. In a few lines:
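Viability read-out: CellTiter-Fluor fluorescence after 23 h compound exposure at 37 C/5% CO2 in double-stable HepG2-CYP2B6-hCAR cells, with PK11195 present at 0.75 uM final; compounds tested in 15-point titration.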

Assay [20] concerns the target Nuclear receptor subfamily 1 group I member 3 (Homo sapiens) (UniProt Q14994). As to the kind of experiment: qHTS assay to identify small molecule agonists of the constitutive androstane receptor (CAR) signaling pathway (AID 1224839). Further: nearly all actives have a fitted effect of over 15% in size. Further: potency means the concentration at half of the fitted maximal effect. In a few lines: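 Luminescence read-out (ONE-Glo, 30 min, room temperature) from double-stable HepG2-CYP2B6-hCAR cells exposed 24 h to 15-point compound series in presence of 0.75 uM PK11195 final.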
On the % scale 0 is the no-effect control and ±100 the full control effect.

Sequence of Thyrotropin receptor (Homo sapiens) (P16473 whole entry, looked up): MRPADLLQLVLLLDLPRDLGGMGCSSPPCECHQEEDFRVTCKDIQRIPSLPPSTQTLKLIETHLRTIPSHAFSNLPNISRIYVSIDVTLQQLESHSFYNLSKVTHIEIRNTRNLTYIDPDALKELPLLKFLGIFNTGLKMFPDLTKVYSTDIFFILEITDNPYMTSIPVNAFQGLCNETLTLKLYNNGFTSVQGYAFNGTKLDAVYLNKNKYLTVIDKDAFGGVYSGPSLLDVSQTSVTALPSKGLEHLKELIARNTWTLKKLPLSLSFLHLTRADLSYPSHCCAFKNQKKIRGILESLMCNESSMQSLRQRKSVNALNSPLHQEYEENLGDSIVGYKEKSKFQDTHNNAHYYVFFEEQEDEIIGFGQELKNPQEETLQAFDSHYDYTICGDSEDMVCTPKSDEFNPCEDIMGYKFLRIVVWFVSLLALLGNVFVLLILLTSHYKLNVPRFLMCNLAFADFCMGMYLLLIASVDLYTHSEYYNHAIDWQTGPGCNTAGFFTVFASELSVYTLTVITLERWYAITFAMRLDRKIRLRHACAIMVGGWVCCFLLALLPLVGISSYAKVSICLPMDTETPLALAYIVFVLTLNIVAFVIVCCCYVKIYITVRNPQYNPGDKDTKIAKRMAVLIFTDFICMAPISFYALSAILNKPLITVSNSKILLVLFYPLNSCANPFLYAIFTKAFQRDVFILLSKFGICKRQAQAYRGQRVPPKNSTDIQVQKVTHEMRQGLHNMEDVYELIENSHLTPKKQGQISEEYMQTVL
Sequence of Nuclear receptor subfamily 1 group I member 3 (Homo sapiens) (Q14994 whole entry, looked up): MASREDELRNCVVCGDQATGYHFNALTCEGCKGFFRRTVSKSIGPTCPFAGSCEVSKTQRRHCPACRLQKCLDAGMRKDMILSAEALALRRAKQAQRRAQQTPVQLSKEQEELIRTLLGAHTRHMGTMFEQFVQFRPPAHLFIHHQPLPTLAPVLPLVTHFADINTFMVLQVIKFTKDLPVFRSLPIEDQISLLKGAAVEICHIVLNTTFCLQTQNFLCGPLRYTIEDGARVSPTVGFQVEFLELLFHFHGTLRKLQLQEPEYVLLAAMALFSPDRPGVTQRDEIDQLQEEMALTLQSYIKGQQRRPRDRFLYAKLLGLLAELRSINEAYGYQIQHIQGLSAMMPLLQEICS
Sequence of Luciferin 4-monooxygenase (Photinus pyralis) (P08659 whole entry, looked up): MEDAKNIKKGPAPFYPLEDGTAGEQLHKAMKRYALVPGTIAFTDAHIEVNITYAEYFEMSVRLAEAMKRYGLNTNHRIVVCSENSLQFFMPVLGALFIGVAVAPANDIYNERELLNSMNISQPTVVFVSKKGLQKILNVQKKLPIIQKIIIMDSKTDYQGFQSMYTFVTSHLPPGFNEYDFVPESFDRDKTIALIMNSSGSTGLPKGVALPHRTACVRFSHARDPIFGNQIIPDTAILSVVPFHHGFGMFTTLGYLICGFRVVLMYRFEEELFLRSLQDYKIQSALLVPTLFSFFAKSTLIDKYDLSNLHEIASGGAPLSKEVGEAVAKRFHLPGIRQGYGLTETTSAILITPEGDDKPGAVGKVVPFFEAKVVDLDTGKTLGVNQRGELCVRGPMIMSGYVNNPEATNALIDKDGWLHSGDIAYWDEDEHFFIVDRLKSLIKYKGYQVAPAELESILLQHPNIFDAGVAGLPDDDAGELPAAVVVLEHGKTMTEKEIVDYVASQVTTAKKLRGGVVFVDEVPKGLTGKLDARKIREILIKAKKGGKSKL

For `CN1CCN(C2=Nc3ccccc3Oc3ccc(Cl)cc32)CC1`, the Potency result in assay [1], in assay [2], in [3], in assay [4], in assay [5] and in assay [6] was “inactive” throughout. In addition, the Potency entry in assay [7], in [8], in assay [9], in assay [11], in assay [12] and in [13] was “inactive” each time. The Potency result in [14] was “inactive”. The activity change, positive = activation in assay [10] is -21.9% [at 42.5 µM].
With `CC[C@H]1CC[C@H](NCc2cc3c(cc2OC)[C@H]2C[C@H]2C(=O)N3C)[C@H](c2ccccc2)N1`, the Potency was 21.7 µM (active) in [15], 27.3 µM (active) in [17] and 19.5 µM (active) in assay [12]. Moreover, the Potency entry in assay [5], in assay [6], in assay [7], in assay [8], in [9] and in [11] was “inactive” each time. The Potency result in [13], in assay [18] and in assay [14] was “inactive” throughout. Also, the compound was classed as inactive in assay [16]. For the same compound, in assay [10], the activity change, positive = activation is -40.9%.
In the case of `CCCCCOc1ccc(C2SC(=O)NC2=O)cc1OCC` (stereo not drawn), the Potency result in [19], in assay [2], in assay [3], in assay [4], in assay [7] and in assay [8] was “inactive” in each case. In addition, the Potency entry in assay [11], in assay [13], in assay [18] and in [14] was “inactive” in each case. The compound was classed as inactive in [16].
Take `CC(C)(C)c1cccc(O)c1`: the Potency entry in [19], in assay [2], in assay [4], in assay [15], in assay [5] and in assay [6] was “inactive” in each case. The Potency result in assay [7], in assay [8], in [9], in assay [17], in assay [11] and in [12] was “inactive” throughout. Also, the Potency entry in assay [13], in [18] and in [14] was “inactive” throughout. Besides, in assay [16], the call was inactive. Further, the activity change, positive = activation in assay [10] is 1.25%.
Turning to `CC(C)c1ccccc1`, the Potency result in assay [19], in [3], in assay [20], in [4], in assay [6] and in [7] was “inactive” throughout. Besides, the Potency entry in assay [8], in assay [9], in [11], in [13] and in [18] was “inactive” throughout. The result in [16] was inactive.
Turning to `CC1(C)C(=O)N(Cl)C(=O)N1Br`, the Potency entry in assay [19], in [3], in assay [4], in [7], in assay [8] and in assay [9] was “inactive” each time. Moreover, the Potency result in assay [11], in [12], in assay [18] and in assay [14] was “inactive” each time. Moreover, the compound was called inactive in [16].
As for `CS(=O)(=O)c1ccc([C@@H](O)[C@@H](CF)NC(=O)C(Cl)Cl)cc1`, the Potency result in assay [19], in [2], in [20], in assay [4], in assay [6] and in assay [7] was “inactive” each time. Moreover, the Potency result in assay [8], in [9], in assay [11], in assay [13], in [18] and in assay [14] was “inactive” in each case. The call in [16] was inactive.
For the compound `OCc1c2ccccc2cc2ccccc12`, the Potency result in assay [19], in assay [4], in assay [5], in [7], in assay [11] and in [18] was “inactive” in each case. The Potency result in assay [14] is “inactive”. Moreover, the Potency in assay [15] is 68.8 µM (active). In addition, the outcome in assay [16] was inactive. For the same compound, the activity change, positive = activation in assay [10] is -18.3%.
As for `COc1ccc(S(=O)(=O)Nc2nnc(CC(C)C)s2)cc1`, the Potency result in assay [19], in assay [2], in assay [4], in assay [7], in assay [9] and in [11] was “inactive” in each case. Further, the Potency entry in [12], in assay [13], in assay [18] and in [14] was “inactive” throughout. Besides, in assay [16], the compound was called inactive.
Regarding `Nc1ccc(Oc2ccc(N)c(N)c2)cc1`, the Potency entry in assay [19], in assay [3], in assay [15], in assay [7], in [9] and in assay [17] was “inactive” each time. Besides, the Potency result in [11], in [13], in assay [18] and in assay [14] was “inactive” in each case. For the same compound, the Potency in assay [20] is 2.43 µM (active); in [4], 48.6 µM (active); in assay [5], 9.69 µM (active). The call in [16] was inactive. In addition, the activity change, positive = activation in [10] was 53.1% (active).
